Laboratory results reported in PubChem BioAssay AID1159580 (chemical genetic matrix, 2015).
Where “and” joins values, the source holds several entries; their conditions need not be identical. Identical values can stand only once. The campaign covered roughly 5,500 compounds. About 2,000 (36%) were called active. About 18% were inconclusive and are not listed. Cut-off read from the data, not from the text of the source: active = normalized growth mostly below about 0.91 (no sharp cut-off); inconclusive = no clear call, values can overlap the other calls; inactive = mostly above about 0.92. The list shows a part of the results.

Experiment: chemical genetic growth profiling, strain panel (AID 1159580);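 note: tested at 20 µM; growth read once vehicle control cultures reached saturation at 30 °C; 1 = growth at the plate median or of vehicle wells; lower values mean less growth of the strain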
Conditions: growth OD

Measured: normalized growth

COc1ccc2[nH]cc(CCNC(C)=O)c2c1
inactive: S. cerevisiae deletion strains, locus YJR075W, strain HOC1, active compounds read low 1.07 | S. cerevisiae deletion strains, locus YKL009W, strain mrt4, active compounds read low 1.01 | S. cerevisiae deletion strains, locus YKL068W, active compounds read low 1.01 | S. cerevisiae deletion strains, locus YKL085W, strain MDH1 (second series), active compounds read low 1.01 | S. cerevisiae deletion strains, locus YKL085W, strain MDH1, active compounds read low 1.01 | S. cerevisiae deletion strains, locus YKL160W, strain elf1, active compounds read low 0.979 | S. cerevisiae deletion strains, locus YKL190W, strain CNB1, active compounds read low 1 | S. cerevisiae deletion strains, locus YKR001C, strain vps1, active compounds read low 1.03 | S. cerevisiae deletion strains, locus YKR026C, strain gcn3, active compounds read low 0.97 | S. cerevisiae deletion strains, locus YKR091W, strain srl3, active compounds read low 0.969 | S. cerevisiae deletion strains, locus YLL001W, strain dnm1, active compounds read low 0.971 | S. cerevisiae deletion strains, locus YLL026W, active compounds read low 0.979 | S. cerevisiae deletion strains, locus YLL041C, strain sdh2, active compounds read low 0.977 | S. cerevisiae deletion strains, locus YLR027C, strain aat2, active compounds read low 0.975 | S. cerevisiae deletion strains, locus YLR039C, strain RIC1, active compounds read low 1.04 | S. cerevisiae deletion strains, locus YLR058C, strain SHM2, active compounds read low 1.01 | S. cerevisiae deletion strains, locus YLR102C, strain apc9, active compounds read low 1.03 | S. cerevisiae deletion strains, locus YLR113W, strain HOG1, active compounds read low 1 | S. cerevisiae deletion strains, locus YLR221C, strain rsa3, active compounds read low 0.969 | S. cerevisiae deletion strains, locus YLR258W, strain gsy2, active compounds read low 0.973 | S. cerevisiae deletion strains, locus YLR262C, strain YPT6 (second series), active compounds read low 0.987 | S. cerevisiae deletion strains, locus YLR262C, strain YPT6, active compounds read low 1.02 | S. cerevisiae deletion strains, locus YLR268W, strain sec22, active compounds read low 1.03 | S. cerevisiae deletion strains, locus YLR320W, strain mms22, active compounds read low 0.955 | S. cerevisiae deletion strains, locus YLR330W, strain CHS5, active compounds read low 1.01 | S. cerevisiae deletion strains, locus YLR342W, strain FKS1 (second series), active compounds read low 1.01 | S. cerevisiae deletion strains, locus YLR342W, strain FKS1, active compounds read low 0.983 | S. cerevisiae deletion strains, locus YLR357W, strain rsc2, active compounds read low 0.93 | S. cerevisiae deletion strains, locus YLR370C, strain arc18, active compounds read low 0.974 | S. cerevisiae deletion strains, locus YLR371W, strain rom2, active compounds read low 1.02 | S. cerevisiae deletion strains, locus YLR384C, strain iki3, active compounds read low 0.951 | S. cerevisiae deletion strains, locus YLR418C, strain cdc73, active compounds read low 1.05 | S. cerevisiae deletion strains, locus YML016C, strain PPZ1, active compounds read low 1.01 | S. cerevisiae deletion strains, locus YML032C, strain rad52, active compounds read low 1.03 | S. cerevisiae deletion strains, locus YML120C, strain ndi1, active compounds read low 0.982 | S. cerevisiae deletion strains, locus YML124C, strain tub3, active compounds read low 1.02 | S. cerevisiae deletion strains, locus YMR058W, strain fet3, active compounds read low 0.974 | S. cerevisiae deletion strains, locus YMR078C, strain ctf18, active compounds read low 1.03 | S. cerevisiae deletion strains, locus YMR125W, strain sto1, active compounds read low 0.956 | S. cerevisiae deletion strains, locus YMR129W, active compounds read low 0.977 | S. cerevisiae deletion strains, locus YMR205C, strain PFK2, active compounds read low 0.979 | S. cerevisiae deletion strains, locus YMR223W, strain ubp8, active compounds read low 1.03 | S. cerevisiae deletion strains, locus YMR231W, strain pep5, active compounds read low 0.957 | S. cerevisiae deletion strains, locus YMR263W, strain SAP30, active compounds read low 1.01 | S. cerevisiae deletion strains, locus YMR307W, strain GAS1, active compounds read low 1.05 and 0.978 | S. cerevisiae deletion strains, locus YNL067W, strain RPL9B, active compounds read low 1.01 | S. cerevisiae deletion strains, locus YNL071W, strain lat1, active compounds read low 0.975 | S. cerevisiae deletion strains, locus YNL128W, strain TEP1, active compounds read low 1.02 | S. cerevisiae deletion strains, locus YNL153C, strain GIM3, active compounds read low 1.01 | S. cerevisiae deletion strains, locus YNL175C, strain NOP13, active compounds read low 1.02 | S. cerevisiae deletion strains, locus YNL183C, strain NPR1, active compounds read low 0.942 | S. cerevisiae deletion strains, locus YNL197C, strain WHI3, active compounds read low 1.01 | S. cerevisiae deletion strains, locus YNL209W, strain ssb2, active compounds read low 0.971 | S. cerevisiae deletion strains, locus YNL224C, strain SQS1, active compounds read low 1 | S. cerevisiae deletion strains, locus YNL233W, strain BNI4, active compounds read low 1.02 | S. cerevisiae deletion strains, locus YNL248C, strain rpa49, active compounds read low 0.968 | S. cerevisiae deletion strains, locus YNL250W, strain rad50, active compounds read low 1.04 | S. cerevisiae deletion strains, locus YNL271C, strain bni1, active compounds read low 1.05 | S. cerevisiae deletion strains, locus YNL298W, strain CLA4, active compounds read low 1.03 | S. cerevisiae deletion strains, locus YNL307C, strain MCK1, active compounds read low 1.04 | S. cerevisiae deletion strains, locus YNL322C, strain KRE1 (second series), active compounds read low 0.968 | S. cerevisiae deletion strains, locus YNL322C, strain KRE1, active compounds read low 1 | S. cerevisiae deletion strains, locus YNR049C, strain mso1, active compounds read low 0.972 | S. cerevisiae deletion strains, locus YNR052C, strain pop2, active compounds read low 1.03 | S. cerevisiae deletion strains, locus YOL006C, strain TOP1, active compounds read low 1.07 | S. cerevisiae deletion strains, locus YOL012C, strain htz1 1.19 | S. cerevisiae deletion strains, locus YOL147C, strain pex11, active compounds read low 1.02 | S. cerevisiae deletion strains, locus YOR001W, strain rrp6, active compounds read low 0.988 | S. cerevisiae deletion strains, locus YOR061W, strain CKA2, active compounds read low 1.01 | S. cerevisiae deletion strains, locus YOR069W, strain VPS5, active compounds read low 0.997 | S. cerevisiae deletion strains, locus YOR070C, strain gyp1, active compounds read low 0.988 | S. cerevisiae deletion strains, locus YOR080W, strain dia2, active compounds read low 0.972 | S. cerevisiae deletion strains, locus YOR083W, strain WHI5 (second series), active compounds read low 1.01 | S. cerevisiae deletion strains, locus YOR083W, strain WHI5, active compounds read low 0.98 | S. cerevisiae deletion strains, locus YOR106W, strain vam3, active compounds read low 0.982 | S. cerevisiae deletion strains, locus YOR136W, strain idh2, active compounds read low 1.04 | S. cerevisiae deletion strains, locus YOR144C, strain elg1, active compounds read low 1.02 | S. cerevisiae deletion strains, locus YOR184W, strain ser1, active compounds read low 1.04 | S. cerevisiae deletion strains, locus YOR231W, strain MKK1, active compounds read low 1.02 | S. cerevisiae deletion strains, locus YOR265W, strain rbl2, active compounds read low 0.984 | S. cerevisiae deletion strains, locus YOR270C, strain vph1, active compounds read low 0.966 | S. cerevisiae deletion strains, locus YOR290C, strain snf2, active compounds read low 0.972 | S. cerevisiae deletion strains, locus YOR316C, strain cot1, active compounds read low 1.03 | S. cerevisiae deletion strains, locus YPL051W, strain arl3, active compounds read low 0.967 | S. cerevisiae deletion strains, locus YPL055C, strain LGE1, active compounds read low 1.04 | S. cerevisiae deletion strains, locus YPL078C, strain atp4, active compounds read low 0.977 | S. cerevisiae deletion strains, locus YPL106C, strain sse1, active compounds read low 0.978 | S. cerevisiae deletion strains, locus YPL240C, strain hsp82, active compounds read low 0.977 | S. cerevisiae deletion strains, locus YPL241C, strain CIN2, active compounds read low 1 | S. cerevisiae deletion strains, locus YPL256C, strain CLN2, active compounds read low 1.01 | S. cerevisiae deletion strains, locus YPR119W, strain clb2, active compounds read low 1.02 | S. cerevisiae deletion strains, locus YPR141C, strain kar3, active compounds read low 1.03 | S. cerevisiae deletion strains, locus YPR163C, strain tif3, active compounds read low 1.02 | S. cerevisiae deletion strains, locus YPR167C, strain met16, active compounds read low 1.03 | S. cerevisiae deletion strains, strain wtn01, active compounds read low 1.02 | S. cerevisiae strains, strain wild type, active compounds read low 1.01
